# Data published in PubChem BioAssay (NCI).
# About 83,000 compounds went through this panel and 20% of them were active in at least one assay; those are over-represented in the sample as a whole.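 Plates (96-well) were seeded with cells, treated with compound at one concentration, and incubated for 48 hours before percent growth was determined.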 Values without a mark were called inactive. Activity calls are given as the source filed them. How the source made its calls: active means growth percent below 10; inactive means the rest.
# How the values were obtained:
# Assay in all cases: NCI-60 one-dose screen, 48 h (100 = growth as untreated, 0 = no growth, -100 = all killed)
# Settings in all cases: 10 µM unless noted
# [1] = test system: T-47D breast
# [2] = test system: BT-549 breast
# [3] = test system: MDA-MB-435 melanoma
# [4] = test system: SW-620 colon
# [5] = test system: MCF7 breast
# [6] = test system: HCT-116 colon
# [7] = test system: HCC-2998 colon
# [8] = test system: KM12 colon
SMILES,growth [1],growth [2],growth [3],growth [4],growth [5],growth [6],growth [7],growth [8]
Nc1n[nH]c2ccc([C@H]3[C@@H]4C5CCC(C5)[C@@H]4c4c(ccc5[nH]ncc45)N3S(=O)(=O)C3CC3)cc12 (stereo partly drawn),64.6%,-2.63% (active),-35.3% (active),21.9%,13.1%,4.97% (active),18.4%,7.27% (active)
NC(=O)c1c(NC(=O)c2ccc3ccccc3c2)sc2c1CCC(=O)C2,33.4%,20.9%,92.8%,14.3%,52.6%,7.15% (active),107%,34.9%
O=C(Nc1ccccc1)Nc1ncnc2c1ncn2-c1ccc(Cl)cc1,63.8%,102%,92.1%,97.7%,82.5%,36.6%,105%,87.1%
NC(=O)c1ccc(-c2c3ccccc3cc3c2ccc2ccccc23)cc1,60.4%,29.1%,0.545% (active),17.1%,17.7%,33.4%,60%,3.27% (active)
N#Cc1nc(-c2ccc(F)cc2)oc1S(=O)(=O)N1CCCCC1,2.97% (active),80%,83.8%,-72.2% (active),56%,-19.4% (active),105%,99.1%
CCC(C(=O)[C@@H](C)[C@@H](O)[C@H](C)[C@@H]1O[C@@H]([C@@H](CC)C(=O)ONC(=O)c2ccccc2)CC[C@@H]1C)[C@H]1O[C@]2(C=CC(=O)[C@]3(CC[C@@](C)([C@H]4CC[C@](O)(CC)[C@H](C)O4)O3)O2)[C@H](C)C[C@@H]1C (stereo partly drawn),21.4%,6.21% (active),20.8%,19.7%,3.51% (active),-36.9% (active),20.7%,16.2%
N#Cc1c(-c2ccccc2)cc(-c2ccccc2)n(CCCC(=O)Nc2ccccc2N)c1=O,64.1%,55.4%,-15.6% (active),35%,36%,45%,85.7%,42.3%
CC(C)(Sc1cc(C(C)(C)C)c(O)c(C(C)(C)C)c1)Sc1cc(C(C)(C)C)c(OC(=O)CCCC(=O)O)c(C(C)(C)C)c1,36.6%,64.9%,60.4%,43.7%,36.2%,26.5%,50.4%,36.7%
COC(=O)c1nc(-c2ccc(C)cc2)oc1S(=O)(=O)c1cccc(OC)c1,90%,70.6%,100%,65.5%,95.6%,61.6%,103%,93.5%
Cc1cccc(CNc2c3ccccc3nc3ccccc23)c1,25.3%,67.3%,29.1%,17.2%,6.23% (active),9.81% (active),3.58% (active),25.6%
CC(=O)c1c(C)nc(SCC(=O)Nc2cccc(O)c2)n1-c1ccc(Cl)cc1,95.9%,93.1%,84.7%,87.3%,91.1%,94.8%,99.3%,93.7%
CN1CCc2nc3sc(C(N)=O)c(N)c3c(-c3cccs3)c2C1,42.9%,10.7%,29.6%,35%,12.6%,4.02% (active),53.5%,6.55% (active)
CC(=O)Oc1ccc(N2C(=O)C(Cl)=C(Nc3cccc(C(F)(F)F)c3)C2=O)cc1,86.6%,85.8%,97.5%,99.1%,92.8%,91%,104%,96.3%
CC1CCN(S(=O)(=O)c2ccc(S(=O)(=O)N3CCCC(c4nc5c(nnn5Cc5cccc(Cl)c5)c(=O)[nH]4)C3)cc2)CC1 (stereo not drawn),50.3%,67.9%,-30.9% (active),33.4%,23.3%,15.1%,70.8%,39.3%
Cc1ccc(NC(=O)Cn2cc(CN3CCN(c4ccnc5cc(Cl)ccc45)CC3)nn2)cc1,86.5%,81.5%,94.5%,88.6%,79.4%,96.9%,97.3%,85.8%
CN(C)CCNC(=O)c1ccc(-c2nc3ccc4[nH]ncc4c3c3c2C2CCC3C2)cc1 (stereo not drawn),43.6%,2.26% (active),42%,17.8%,9.64% (active),9.52% (active),38.5%,2.75% (active)

SMILES,growth [1],growth [2],growth [3],growth [4],growth [5],growth [6],growth [7],growth [8]
COc1ccc(Nc2nc(-c3cc(O)c(C)c(C)c3O)cs2)cc1,39.5%,79.1%,7.82% (active),70.6%,47.1%,82.5%,110%,23.7%
Nc1n[nH]c2cccc(C#Cc3cccc(C(=O)Nc4cc(C(F)(F)F)cc(C(F)(F)F)c4)c3)c12,73.9%,98.6%,47.6%,78.6%,65.5%,35.3%,80.3%,43.9%
Nc1cc(C(=O)NC[C@H]2CN(c3ccc(N4CCC(C(=O)O)CC4)cc3)C(=O)O2)ccc1Cl,98.3%,104%,108%,97.7%,95.3%,105%,107%,100%
O=S(=O)(NCCCNc1nccc(-c2c(-c3ccc(F)c(O)c3)nc3occn23)n1)c1ccc(Cl)cc1,69.1%,79.4%,27.6%,97.8%,55.9%,32.8%,85.7%,70.2%
C#CCOc1ccc2ncnc(Nc3ccc(NC(=O)C=C)cc3)c2c1,4.07% (active),-28.7% (active),-18.9% (active),-45.8% (active),-10.4% (active),-79.9% (active),82.2%,8.91% (active)
CC(C)Cn1cnc2c(=O)[nH]c(N)nc21,85.3%,98.5%,109%,106%,86.7%,101%,104%,106%
Cc1ccc(C(=O)c2ccc(CC(=O)N/N=C/c3ccccc3O)n2C)cc1,75.6%,85.1%,83.2%,89.6%,81.5%,92.1%,92.1%,80.4%
C=C1C(=O)O[C@H]2[C@H]1CC/C(Cn1cc(-c3ccccc3)nn1)=C\CC[C@@]1(C)O[C@@H]21,-38% (active),-61.1% (active),-21.5% (active),-79.1% (active),-60.1% (active),-67.1% (active),5.21% (active),56%
CC(=O)Oc1ccc(/C(=C(\C)c2ccc(Cl)cc2)c2ccc(OCCN3CCCCC3)cc2)cc1,29.8%,73.5%,-5.9% (active),66.7%,3.38% (active),32.4%,-4.12% (active),24%
O=C(/C=C/c1cccc(Cl)c1)c1ccc(Nc2nc(Nc3ccc(F)cc3)nc(Nc3ccc(Cl)cc3)n2)cc1,113%,172%,117%,104%,230%,82.3%,98.2%,112%
Cc1ccc2c(n1)C(=O)C(Br)=C(C1CCCC1)C2=O,90%,95.5%,108%,85.8%,89.8%,73.7%,115%,99.6%
COc1ccc(C2=Nc3c(N)nc(N)nc3NC(c3cccc(Nc4ccnc5cc(C(F)(F)F)ccc45)c3)C2)cc1 (stereo not drawn),93%,107%,10.1%,50.4%,37.7%,37.9%,72.2%,40.4%
O=C(c1nn(-c2ccccc2)c2c1CC(NCc1ccc(F)cc1)CC2)N1CCCCC1 (stereo not drawn),93.6%,84.6%,98.9%,110%,88.1%,90.5%,104%,102%
COc1ccc(OC)c(-c2nc(SCC(=O)c3ccc(C#N)cc3)[nH]c(=O)c2C#N)c1,117%,99.4%,100%,98.6%,100%,95%,95.9%,91.8%
Cc1c(-c2ccc(O)cc2)n(Cc2ccc(OCCN3CCCCCC3)cc2)c2ccc(O)cc12,58.4%,84%,79.6%,66.3%,11.6%,59.1%,114%,73.4%
